We go through 8 compounds from PubChem BioAssay (Tox21).

Values without a mark were called inactive. Inconclusive results are not listed. The source made the active and inactive calls. Unless noted, calls follow the shape of the full dose curve.

A short description of experiment [1]: qHTS assay to identify small molecule agonists of the sonic hedgehog signaling (Shh) pathway (AID 1259368).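 Also: NIH/3T3-derived 3T3Gli1-Luc cells carrying a stable Gli1-driven firefly luciferase reporter; series mostly up to about 92 µM; nearly all actives have a fitted effect of over 15% in size.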 The gist of the method: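 Luminescence was read after 30 min at room temperature with luciferase reagent. Before that, 3T3Gli1-Luc cells (NIH/3T3 clone, stable Gli1-Luc reporter; 2,000/well) were exposed to compounds for 24 hr at 37C, 5% CO2, compounds being added 4 hr post-plating.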

A short description of experiment [2]: qHTS assay to identify small molecule antagonists of the sonic hedgehog signaling (Shh) pathway (AID 1259369). Also: nearly all actives have a fitted effect of over 45% in size. Also: potency is read from the fitted curve at half-maximal effect. In outline: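 Antagonist mode: compound added to 3T3 Gli1-Luc cells followed by conditioned-medium stimulation, 24 h at 37 C, 5% CO2. Inhibition taken as loss of Gli1-driven luciferase luminescence.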
(In general: In qHTS, concentration-response curves come from the screen itself.)

Experiment [3] deals with Estrogen receptor beta (Homo sapiens) (UniProt Q92731). Briefly: qHTS assay to identify small molecule agonists of the estrogen receptor beta (ER-beta) signaling pathway (AID 1259377; active = well fitted activation curve with a large enough effect in the signal ratio in the repeat runs, not every such curve was filed as active; the % refers to the signal ratio). The gist of the method: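 Screening used GripTite ER-beta-UAS-bla cells held in 2% charcoal-stripped FBS medium. After overnight (16 hr) compound incubation at 37C, beta-lactamase activity was detected with a FRET substrate by fluorescence.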

A short description of experiment [4]: qHTS assay to identify small molecule agonists of the androgen receptor (AR) signaling pathway in the presence of an antagonist - cell viability counter screen (AID 1259379; active = well fitted curve in the direction sought with a large enough effect in the repeat runs; an effect the other way counts as inactive or inconclusive;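 also: MDA-kb2 human breast cancer cells carrying an MMTV luciferase reporter; series mostly up to about 92 µM; nearly all actives have a fitted effect of over 25% in size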). The gist of the method:
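Cytotoxicity counter-screen run in the same wells as the nilutamide-challenged (3.0 µM final) AR agonist assay in MDA-kb2 cells. Compounds tested at 15 concentrations for 16 h, 37 °C without CO2; CellTiter-Fluor fluorescence read.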

A short description of experiment [5]: qHTS assay to identify small molecule agonists of the estrogen receptor beta (ER-beta) signaling pathway - cell viability counter screen (AID 1259380; active = well fitted curve in the direction sought with a large enough effect in the repeat runs; an effect the other way counts as inactive or inconclusive; also: nearly all actives have a fitted effect of over 30% in size). In outline: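 Cell viability counter screen: CellTiter-Glo luminescence (30 min, room temperature) measured in the same wells as the beta-lactamase readout, after 16 hr compound exposure at 37C of ER-beta-bla HEK293T cells in 2% charcoal-stripped FBS medium.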

Experiment [6] is described as follows: qHTS assay to identify small molecule antagonists of the estrogen receptor beta (ER-beta) signaling pathway - cell viability counter screen (AID 1259382; active = well fitted curve in the direction sought with a large enough effect in the repeat runs; an effect the other way counts as inactive or inconclusive; also: series mostly up to about 92 µM; nearly all actives have a fitted effect of over 55% in size). In outline:
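Cytotoxicity was measured in the same wells by CellTiter-Glo luminescence after 30 min at room temperature. Cells were ER-beta-bla HEK293T in charcoal-stripped serum, given compound together with 1 nM E2 and incubated 16 h at 37C.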

The target of experiment [7] is Estrogen receptor (Homo sapiens) (UniProt P03372). Briefly: qHTS assay to identify small molecule agonists of the estrogen receptor alpha (ER-alpha) signaling pathway in the presence of an antagonist (AID 1259383). Also: top concentration of the series differs between compounds; nearly all actives have a fitted effect of over 15% in size. In outline: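 Agonist-mode confirmation run in the presence of 10.0nM (final) ICI-182,780 antagonist. The reporter was ERE-driven luciferase in VM7Luc4E2 cells, grown in charcoal-stripped serum. Cells were exposed to 15-concentration compound series for 22hr, then ONE-Glo luminescence was read.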

Experiment [8] in a line: qHTS assay to identify small molecule agonists or antagonists of the thyroid stimulating hormone receptor (TSHR) signaling pathway - wild type cell line counter screen (AID 1259384). The gist of the method: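 Wild-type HEK293 cells were plated 18 h at 37 C/5% CO2, pin-dosed with compound plus Ro20-1724 medium, held 30 min at room temperature, then given cAMP-d2 and anti-cAMP-cryptate; fluorescence was read after 1 h. Fifteen concentrations, triplicate.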

Experiment [9] has as its target Thyrotropin receptor (Homo sapiens) (UniProt P16473). Briefly: qHTS assay to identify small molecule antagonists of the thyroid stimulating hormone receptor (TSHR) signaling pathway (AID 1259385). Also: nearly all actives have a fitted effect of over 20% in size. Also: potency is read from the fitted curve at half-maximal effect. In outline: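 TSHR-HEK293 cells were plated and held 18 h at 37C/5% CO2, then given compound plus Ro20-1724 and stimulated with TSH at 1.5 ng/mL final. After 30 min at room temperature, cAMP was detected with cAMP-d2/anti-cAMP-cryptate (1 h) by fluorescence.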

Experiment [10] in a line: qHTS assay to identify small molecule agonists of the estrogen receptor alpha (ER-alpha) signaling pathway in the presence of an antagonist - cell viability counter screen (AID 1259386; active = well fitted curve in the direction sought with a large enough effect in the repeat runs; an effect the other way counts as inactive or inconclusive; also: series mostly up to about 92 µM; nearly all actives have a fitted effect of over 30% in size). In outline: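 Compounds tested at 15 concentrations for 22 h at 37C alongside 10.0nM (final) ICI-182,780 antagonist, in VM7Luc4E2 cells grown in phenol red-free, charcoal-stripped medium. Viability read by CellTiter-Fluor fluorescence after 1 h reagent incubation.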

Experiment [11] has as its target Progesterone receptor (Homo sapiens) (UniProt P06401). The experiment in a line: qHTS assay to identify small molecule agonists of the progesterone receptor (PR) signaling pathway (AID 1346784). Also: nearly all actives have a fitted effect of over 30% in size. The gist of the method: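 Seed PR-UAS-bla HEK 293T cells (2% charcoal-stripped FBS), incubate 6 hr at 37C; add compounds in DMSO, 16 hr at 37C; add LiveBLAzer B/G substrate, 2 hr RT; read fluorescence intensity.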

For experiment [12] the target is unchanged. Briefly: qHTS assay to identify small molecule antagonists of the progesterone receptor (PR) signaling pathway (AID 1346795; active = well fitted inhibition curve with a large enough effect in the signal ratio in the repeat runs, not every such curve was filed as active; the % refers to the signal ratio). The gist of the method: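 Screening used a GripTite HEK293T line with PR-responsive UAS-beta-lactamase. Cells were challenged with compound in the presence of 1 nM R5020 final for 16 hr at 37C; B/G FRET substrate, 2 hr room temperature, fluorescence.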

Experiment [13] is described as follows: qHTS assay to identify small molecule agonists of the progesterone receptor (PR) signaling pathway - cell viability counter screen (AID 1346799). Also: nearly all actives have a fitted effect of over 45% in size. In outline:
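Using the same plates as the PR reporter screen, HEK293T PR-UAS-bla cells received compounds for 16 hr at 37C and were then lysed with CellTiter-Glo; luminescence was read 30 min later at room temperature.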

The nature of experiment [14]: qHTS assay to identify small molecule antagonists of the TGF-beta/Smad signaling pathway - cell viability counter screen (AID 1346824; active = well fitted curve in the direction sought with a large enough effect in the repeat runs; an effect the other way counts as inactive or inconclusive; also: nearly all actives have a fitted effect of over 50% in size). The gist of the method:
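SBE-bla HEK 293T cells were plated overnight at 37 C, then given compounds in DMSO plus TGF-beta1 (added as 0.25 ng/mL solution) for 5 hr. After the bla read, CellTiter-Glo was added to the same wells and luminescence read after 30 min at room temperature.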

Experiment [15] in a line: qHTS assay to identify small molecule agonists of the TGF-beta/Smad signaling pathway (AID 1346859; active = well fitted activation curve with a large enough effect in the signal ratio in the repeat runs, not every such curve was filed as active; the % refers to the signal ratio; also: series mostly up to about 77 µM). In outline:
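Beta-lactamase reporter activity downstream of Smad binding elements was measured in stably transfected HEK 293T cells; compounds were incubated for 5 hr, substrate for 2 hr at room temperature.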

The target in experiment [16] is Estrogen receptor beta (Homo sapiens) (UniProt Q92731). Briefly: qHTS assay to identify small molecule antagonists of the estrogen receptor beta (ER-beta) signaling pathway (AID 1259378; active = well fitted inhibition curve with a large enough effect in the signal ratio in the repeat runs, not every such curve was filed as active; the % refers to the signal ratio; also: potency is read from the fitted curve at half-maximal effect). In outline: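 ER-beta-UAS-bla HEK293T (GripTite) cells in 2% charcoal-stripped FBS medium were preincubated 6 hr at 37C, dosed with compound, then stimulated with 1 nM E2 (final) for 16 hr; beta-lactamase reporter read by B/G FRET fluorescence after 2 hr substrate loading.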

A short description of experiment [17]: qHTS assay to identify small molecule antagonists of the progesterone receptor (PR) signaling pathway - cell viability counter screen (AID 1346798; active = well fitted curve in the direction sought with a large enough effect in the repeat runs; an effect the other way counts as inactive or inconclusive; also: series mostly up to about 92 µM; nearly all actives have a fitted effect of over 50% in size). The gist of the method:
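Measures cytotoxicity in parallel with the PR antagonist reporter read: HEK293T PR-UAS-bla cells get compound and R5020 for 16 hr, and remaining viable cells are quantified by CellTiter-Glo luminescence.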

Experiment [18] in a line: qHTS assay to identify small molecule agonists of the TGF-beta/Smad signaling pathway - cell viability counter screen (AID 1346829; active = well fitted curve in the direction sought with a large enough effect in the repeat runs; an effect the other way counts as inactive or inconclusive; also: top concentration of the series differs between compounds; nearly all actives have a fitted effect of over 45% in size). The gist of the method:
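Same-well cytotoxicity: CellTiter-Glo added after the 2 hr room-temperature beta-lactamase substrate step, luminescence measured 30 min later; cells had 5 hr of compound at 37 C.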

Experiment [19] deals with Thyrotropin-releasing hormone receptor (Homo sapiens) (UniProt P34981). The experiment in a line: qHTS assay to identify small molecule antagonists of the thyrotropin-releasing hormone receptor (TRHR) signaling pathway (AID 1346877; active = well fitted inhibition curve with a large enough effect in the repeat runs, not every such curve was filed as active; also: series mostly up to about 51 µM). The gist of the method: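 Antagonist mode: after a 5 min room-temperature compound exposure, cells were stimulated with 1 nM (final) TRH. Dye-loaded TRHR-HEK293 cells were used, and calcium-dependent fluorescence was followed for 3 min, with 15-point titrations run in triplicate.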
Sequence of Thyrotropin-releasing hormone receptor (Homo sapiens) (P34981 whole entry, looked up): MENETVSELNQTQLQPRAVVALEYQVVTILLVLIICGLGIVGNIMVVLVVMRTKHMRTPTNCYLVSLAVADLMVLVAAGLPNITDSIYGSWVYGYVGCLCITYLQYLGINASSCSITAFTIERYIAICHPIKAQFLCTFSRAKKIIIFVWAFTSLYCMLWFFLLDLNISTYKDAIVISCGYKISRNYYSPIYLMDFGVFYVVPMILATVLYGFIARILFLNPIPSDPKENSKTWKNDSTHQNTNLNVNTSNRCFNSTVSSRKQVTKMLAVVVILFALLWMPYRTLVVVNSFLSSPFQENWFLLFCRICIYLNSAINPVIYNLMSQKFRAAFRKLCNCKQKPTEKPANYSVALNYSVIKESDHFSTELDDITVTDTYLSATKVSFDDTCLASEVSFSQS

Sequence of Estrogen receptor (Homo sapiens) (P03372 whole entry, looked up): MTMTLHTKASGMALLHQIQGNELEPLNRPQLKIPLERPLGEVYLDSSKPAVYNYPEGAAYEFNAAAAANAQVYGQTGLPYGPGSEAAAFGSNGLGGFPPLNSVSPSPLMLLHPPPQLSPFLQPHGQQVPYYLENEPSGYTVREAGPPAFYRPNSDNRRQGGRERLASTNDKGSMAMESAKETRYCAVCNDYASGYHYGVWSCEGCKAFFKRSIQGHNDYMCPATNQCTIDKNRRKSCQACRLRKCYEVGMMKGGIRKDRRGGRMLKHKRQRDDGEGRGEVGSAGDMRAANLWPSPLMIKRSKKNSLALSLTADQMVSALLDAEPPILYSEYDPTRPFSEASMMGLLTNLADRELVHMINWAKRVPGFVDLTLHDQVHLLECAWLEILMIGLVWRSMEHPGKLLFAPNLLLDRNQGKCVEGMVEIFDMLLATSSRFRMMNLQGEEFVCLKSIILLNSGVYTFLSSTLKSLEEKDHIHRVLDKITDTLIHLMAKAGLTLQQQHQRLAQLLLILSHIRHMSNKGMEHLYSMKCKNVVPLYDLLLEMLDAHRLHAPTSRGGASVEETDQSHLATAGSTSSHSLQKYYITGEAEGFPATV
Sequence of Estrogen receptor beta (Homo sapiens) (Q92731 whole entry, looked up): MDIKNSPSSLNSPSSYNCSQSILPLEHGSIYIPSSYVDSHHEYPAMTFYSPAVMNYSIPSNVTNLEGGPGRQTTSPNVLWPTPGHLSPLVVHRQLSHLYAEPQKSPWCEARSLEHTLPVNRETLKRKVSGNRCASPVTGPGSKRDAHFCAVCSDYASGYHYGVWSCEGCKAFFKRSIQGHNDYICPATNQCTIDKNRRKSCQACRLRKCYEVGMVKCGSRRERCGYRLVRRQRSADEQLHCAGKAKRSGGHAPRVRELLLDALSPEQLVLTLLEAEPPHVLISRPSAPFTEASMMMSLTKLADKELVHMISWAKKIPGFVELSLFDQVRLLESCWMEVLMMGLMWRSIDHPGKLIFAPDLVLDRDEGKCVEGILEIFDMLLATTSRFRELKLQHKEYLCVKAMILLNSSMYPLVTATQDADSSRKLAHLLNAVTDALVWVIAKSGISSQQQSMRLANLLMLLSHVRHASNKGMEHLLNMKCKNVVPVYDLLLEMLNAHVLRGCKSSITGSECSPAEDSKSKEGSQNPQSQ
Sequence of Thyrotropin receptor (Homo sapiens) (P16473 whole entry, looked up): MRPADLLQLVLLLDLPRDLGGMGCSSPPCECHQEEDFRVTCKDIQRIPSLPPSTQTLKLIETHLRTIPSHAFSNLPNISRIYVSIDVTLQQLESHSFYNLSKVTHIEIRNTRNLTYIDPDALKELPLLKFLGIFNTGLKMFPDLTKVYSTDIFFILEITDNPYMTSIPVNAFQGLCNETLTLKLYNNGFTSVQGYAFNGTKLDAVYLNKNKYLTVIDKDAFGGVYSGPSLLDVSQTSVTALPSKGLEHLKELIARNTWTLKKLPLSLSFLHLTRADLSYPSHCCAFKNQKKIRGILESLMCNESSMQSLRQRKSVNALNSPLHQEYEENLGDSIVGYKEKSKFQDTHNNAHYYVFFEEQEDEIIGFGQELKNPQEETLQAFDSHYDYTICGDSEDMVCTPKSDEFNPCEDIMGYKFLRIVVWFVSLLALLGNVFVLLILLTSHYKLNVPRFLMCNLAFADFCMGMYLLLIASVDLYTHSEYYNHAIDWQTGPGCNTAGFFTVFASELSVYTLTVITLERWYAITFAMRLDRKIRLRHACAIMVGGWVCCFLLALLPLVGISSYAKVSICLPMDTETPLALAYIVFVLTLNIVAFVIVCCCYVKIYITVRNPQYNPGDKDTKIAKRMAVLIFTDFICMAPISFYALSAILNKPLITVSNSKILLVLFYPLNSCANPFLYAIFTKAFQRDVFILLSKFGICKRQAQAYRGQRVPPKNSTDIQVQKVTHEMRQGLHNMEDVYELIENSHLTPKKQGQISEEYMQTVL
Sequence of Progesterone receptor (Homo sapiens) (P06401 whole entry, looked up): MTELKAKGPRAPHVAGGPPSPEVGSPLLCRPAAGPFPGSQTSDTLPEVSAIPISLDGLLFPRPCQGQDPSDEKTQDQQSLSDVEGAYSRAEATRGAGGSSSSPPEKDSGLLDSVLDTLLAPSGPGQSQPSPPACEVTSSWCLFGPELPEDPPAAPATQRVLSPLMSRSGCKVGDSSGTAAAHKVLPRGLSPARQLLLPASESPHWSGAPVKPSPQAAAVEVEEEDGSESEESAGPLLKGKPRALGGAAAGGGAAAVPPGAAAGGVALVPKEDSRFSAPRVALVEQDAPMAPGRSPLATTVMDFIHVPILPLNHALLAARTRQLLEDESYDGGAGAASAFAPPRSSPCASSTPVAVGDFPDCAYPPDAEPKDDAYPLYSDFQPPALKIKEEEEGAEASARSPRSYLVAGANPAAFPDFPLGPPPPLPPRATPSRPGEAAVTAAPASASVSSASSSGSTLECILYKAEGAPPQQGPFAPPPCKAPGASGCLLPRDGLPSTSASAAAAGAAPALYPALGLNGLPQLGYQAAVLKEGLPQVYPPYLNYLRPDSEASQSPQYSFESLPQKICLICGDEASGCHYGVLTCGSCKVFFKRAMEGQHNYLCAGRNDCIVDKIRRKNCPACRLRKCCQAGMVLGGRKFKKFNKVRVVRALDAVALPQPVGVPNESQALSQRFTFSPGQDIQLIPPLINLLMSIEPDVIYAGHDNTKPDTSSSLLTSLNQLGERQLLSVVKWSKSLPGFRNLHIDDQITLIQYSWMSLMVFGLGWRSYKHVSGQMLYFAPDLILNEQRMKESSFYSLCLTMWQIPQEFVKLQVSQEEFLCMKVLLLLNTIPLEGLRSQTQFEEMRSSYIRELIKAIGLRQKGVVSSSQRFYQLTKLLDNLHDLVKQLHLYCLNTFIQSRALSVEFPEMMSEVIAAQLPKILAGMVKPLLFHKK

In the case of `OCc1ccccn1`, the Potency result in experiment [1], in experiment [2], in experiment [4], in experiment [5], in experiment [6] and in experiment [7] was “inactive” each time. Also, the Potency entry in experiment [9], in [11], in experiment [12] and in [13] was “inactive” each time. Further, the result in experiment [3], in experiment [8], in [10], in experiment [14] and in [15] was inactive.

Take `CC1=CC(=O)CCC1`: the Potency result in experiment [1], in [2], in experiment [16], in experiment [4], in experiment [5] and in [9] was “inactive” each time. Also, the Potency result in experiment [11], in [12], in experiment [17] and in experiment [13] was “inactive” in each case. Moreover, the result in experiment [3], in [8], in experiment [10], in [14], in experiment [18] and in [15] was inactive. Further, in experiment [19], the result was inactive.

Regarding `CNC(=O)c1c(I)c(NC(=O)CCCCC(=O)Nc2c(I)c(C(=O)O)c(I)c(C(=O)NC)c2I)c(I)c(C(=O)O)c1I`, the Potency entry in experiment [1], in experiment [2], in experiment [16], in experiment [4], in [6] and in experiment [7] was “inactive” throughout. Also, the Potency result in experiment [11], in experiment [12], in experiment [17] and in experiment [13] was “inactive” each time. For the same compound, the compound was called inactive in experiment [3], in [10], in experiment [14], in [15] and in [19].

In the case of `C#CC(C)(O)CC(C)C` (configuration not stated), the Potency result in experiment [1], in experiment [2], in experiment [16], in experiment [4], in experiment [5] and in experiment [11] was “inactive” in each case. The Potency result in experiment [12], in experiment [17] and in experiment [13] was “inactive” throughout. The outcome in experiment [3], in [8], in experiment [10], in [18], in experiment [15] and in experiment [19] was inactive.

Regarding `COc1cccc(OC)c1`, the Potency result in experiment [1], in experiment [2], in experiment [16], in experiment [4], in [9] and in experiment [11] was “inactive” each time. Further, the Potency result in [12], in [17] and in experiment [13] was “inactive” throughout. Moreover, the result in experiment [3], in [8], in experiment [10], in [18], in [15] and in [19] was inactive.

As to `CCCC=O`, the Potency entry in experiment [1], in [2], in experiment [16], in [4], in experiment [6] and in experiment [9] was “inactive” each time. Further, the Potency entry in [11], in [12], in experiment [17] and in experiment [13] was “inactive” in each case. The result in experiment [3], in [8], in experiment [10], in experiment [14], in experiment [18] and in experiment [15] was inactive.

With `c1cc(CN2CCCCC2)cc(OCCCNc2nc3ccccc3s2)c1`, the Potency result in [1], in experiment [6], in experiment [7], in [11] and in experiment [17] was “inactive” in each case. Besides, the results for the Potency in experiment [2], in [16] and in experiment [9] were 4.73 µM (active), 23.7 µM (active) and 29.8 µM (active), respectively. For the same compound, the compound was called inactive in experiment [3], in experiment [8], in [14], in experiment [18] and in experiment [15].

In the case of `CC(=O)N[C@@H](CCC(N)=O)C(=O)O`, the Potency entry in experiment [1], in experiment [2], in experiment [16], in experiment [4], in experiment [6] and in [7] was “inactive” each time. Also, the Potency result in experiment [11], in experiment [12], in experiment [17] and in [13] was “inactive” throughout. The result in experiment [3], in [10], in experiment [14], in experiment [18], in [15] and in experiment [19] was inactive.
